# Experimental data from the supplement of paper PMC9023506.
# Where a name gives a salt, the structure may show the parent alone.
# System: Danio rerio larvae (5 dpf)
# Experiment: habituation to 1-s acoustic pulses, difference vs DMSO (percentage points (treated minus DMSO)); higher = more of the behaviour than the DMSO vehicle control
# Conditions: 10 µM; exposure time: 3 h pre-incubation + 3 h imaging
# Protocol: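 5-dpf wild-type zebrafish larvae were imaged in 96-well plates. They were treated with 190 Tocris FDA-approved drugs at 10 µM (1 µl/ml DMSO) for 3 h before and 3 h during imaging at 28.5 °C, 48 larvae per drug. Automated image analysis gave % time moving and optomotor responses. Values are drug group mean minus DMSO vehicle mean (n=844), in percentage points, for 10 behaviours.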
row,SMILES,habituation to 1-s acoustic pulses
1,C=CCN1C[C@H](C(=O)N(CCCN(C)C)C(=O)NCC)C[C@@H]2c3cccc4[nH]cc(c34)C[C@H]21 [Cabergoline],3.78
2,CC(O)(CS(=O)(=O)c1ccc(F)cc1)C(=O)Nc1ccc(C#N)c(C(F)(F)F)c1 (configuration not stated) [Bicalutamide],-5.47
3,CC[C@@H](C(N)=O)N1CCCC1=O [Levetiracetam],-2.74
4,O=c1[nH]c2ccccc2n1C1CCN(CCCC(c2ccc(F)cc2)c2ccc(F)cc2)CC1 [Pimozide],-6.41
5,COc1ccc(C(CN(C)C)C2(O)CCCCC2)cc1 (configuration not stated) [Venlafaxine hydrochloride],-6.08
6,COc1cc2c(cc1OC)C1CC(=O)C(CC(C)C)CN1CC2 (configuration not stated) [Tetrabenazine],1.65
7,CCN(C)C(=O)Oc1cccc([C@H](C)N(C)C)c1 [Rivastigmine tartrate],-1.77
8,Cc1cccc([C@H](C)c2c[nH]cn2)c1C [Dexmedetomidine hydrochloride],-9.7
9,N[C@@H]1C[C@H]1c1ccccc1 [Tranylcypromine hydrochloride],-0.45
10,CN1C[C@H](C(=O)N[C@]2(C)O[C@@]3(O)[C@@H]4CCCN4C(=O)[C@H](Cc4ccccc4)N3C2=O)C[C@@H]2c3cccc4[nH]cc(c34)C[C@H]21 [Dihydroergotamine mesylate],1.85
11,CC(C)C[C@H]1C(=O)N2CCC[C@H]2[C@]2(O)O[C@](NC(=O)[C@@H]3C=C4c5cccc6[nH]c(Br)c(c56)C[C@H]4N(C)C3)(C(C)C)C(=O)N12 [Bromocriptine mesylate],-3.22
12,C=C1C[C@@H]2[C@H](CC[C@]3(C)C(=O)CC[C@@H]23)[C@@]2(C)C=CC(=O)C=C12 [Exemestane],-0.223
